# Experimental data taken from PubChem BioAssay (EPA / NIEHS).
# Calls of active or inactive are those of the source. Rule for the calls: active = hit-call score of the fitted dose curve at least 0.9, where 1 is the maximum; inactive = score below 0.9.
# How the values were obtained:
# [1] = read-out: Transforming growth factor beta 1 (TGFb1), TGFB1 (gene 7040); assay: BSK_KF3CT_TGFb1: BioMAP Diversity Plus: KF3CT Assay for Transforming growth factor beta 1 (TGFb1) Biomarker Activity (AID 2283072); conditions: primary human keratinocytes with fibroblasts; actives raise or lower the signal
# Outline: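 Primary human skin cells (keratinocytes, foreskin fibroblasts) were co-cultured, exposed to test chemical and sampled at 24 h. TGF-b1 levels were measured by ELISA and fitted bidirectionally relative to DMSO.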
# [2] = read-out: C-C motif chemokine 2 (Homo sapiens) (UniProt P13500); assay: BSK_KF3CT_MCP1: BioMAP Diversity Plus: KF3CT Assay for Monocyte Chemoattractant Protein 1 (MCP1/CCL2) Biomarker Activity (AID 2283073); conditions: primary human keratinocytes with fibroblasts; actives raise or lower the signal
# Outline: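 ELISA read-out of MCP-1, 24 h post-dose, in primary human skin keratinocytes co-cultured with fibroblasts. Parallel SRB staining monitors cytotoxicity; changes fitted both directions relative to DMSO.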
# [3] = read-out: Matrix Metallopeptidase 9 (MMP9), MMP9 (gene 4318); assay: BSK_KF3CT_MMP9: BioMAP Diversity Plus: KF3CT Assay for Matrix Metallopeptidase 9 (MMP9) Biomarker Activity (AID 2283074); conditions: primary human keratinocytes with fibroblasts; actives raise or lower the signal;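 for AC50: MMP9 protein level quantified by ELISA in the co-culture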
# Outline: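 Human keratinocyte/foreskin fibroblast co-culture; compound added; 24 h; MMP-9 by ELISA; bidirectional fit vs DMSO baseline.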
# [4] = read-out: urokinase plasminogen activator (uPA), PLAU (gene 5328); assay: BSK_KF3CT_uPA: BioMAP Diversity Plus: KF3CT Assay for urokinase plasminogen activator (uPA) Biomarker Activity (AID 2283075); conditions: primary human keratinocytes with fibroblasts; actives raise or lower the signal
# Outline: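 ELISA readout of uPA, analyzed for signal gain or loss relative to DMSO, from a human primary keratinocyte–foreskin fibroblast co-culture measured 24 h after chemical treatment.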
# CD40, CD40 (gene 958) [5] = assay: BSK_LPS_CD40: BioMAP Diversity Plus: LPS Assay for CD40 Biomarker Activity (AID 2283076); conditions: primary human HUVEC with PBMC; actives raise or lower the signal
# Outline: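 In the LPS system of human endothelial cells with peripheral blood mononuclear cells, CD40 levels were read by ELISA 24 h post-treatment. Signal changes in either direction were fitted against the DMSO baseline, with parallel SRB protein staining.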
# [6] = read-out: E-selectin (Homo sapiens) (UniProt P16581); assay: BSK_LPS_Eselectin: BioMAP Diversity Plus: LPS Assay for Eselectin Biomarker Activity (AID 2283077); conditions: primary human HUVEC with PBMC; actives raise or lower the signal
# Outline: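 E-selectin ELISA on LPS-stimulated endothelial cell/PBMC co-cultures, read 24 h post-treatment; gains and losses fitted against DMSO. Parallel SRB staining (0.1% SRB after 10% TCA fixation, 560 nm) flags overt cytotoxicity.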
# [7] = read-out: Interleukin-8 (IL8), CXCL8 (gene 3576); assay: BSK_LPS_IL8: BioMAP Diversity Plus: LPS Assay for Interleukin-8 (IL8) Biomarker Activity (AID 2283078); conditions: primary human HUVEC with PBMC; actives raise or lower the signal
# Outline: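 ELISA read-out of IL-8 after 24 h chemical treatment of LPS-activated endothelial/PBMC human primary co-cultures. Changes either up or down relative to DMSO; overt cytotoxicity checked by sulforhodamine B staining in parallel wells.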
# [8] = BSK_LPS_SRB: Viability Assessment in the BioMAP Diversity Plus: LPS Assay (AID 2283079); conditions: primary human HUVEC with PBMC;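 note: total protein by sulforhodamine B absorbance as a cytotoxicity measure; measured one day after compound addition; fitted in both directions against DMSO so loss or gain of signal counts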
# Outline: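 SRB viability endpoint: cells fixed with 10% TCA, stained with 0.1% SRB, read at 560 nm, 24 h post-dose. HUVEC/PBMC co-culture; signal change in either direction scored relative to DMSO.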
# [9] = read-out: Interleukin-1 alpha (IL1a), IL1A (gene 3552); assay: BSK_LPS_IL1a: BioMAP Diversity Plus: LPS Assay for Interleukin-1 alpha (IL1a) Biomarker Activity (AID 2283080); conditions: primary human HUVEC with PBMC; actives raise or lower the signal
# Outline: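 Readout is IL-1a level by ELISA, 24 h post-dose, fitted as gain or loss relative to DMSO. System: LPS-activated human primary co-culture of vascular endothelium and peripheral blood mononuclear cells, with parallel SRB total-protein cytotoxicity.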
# [10] = read-out: Monocyte Chemoattractant Protein-1 (MCP1), CCL2 (gene 6347); assay: BSK_LPS_MCP1: BioMAP Diversity Plus: LPS Assay for Monocyte Chemoattractant Protein-1 (MCP1) Biomarker Activity (AID 2283081); conditions: primary human HUVEC with PBMC; actives raise or lower the signal;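 for AC50: secreted MCP-1 protein quantified by ELISA in culture supernatant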
# Outline: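 Secreted MCP-1 read by ELISA at 24 h post-dosing in an LPS-activated co-culture of endothelial cells with peripheral blood mononuclear cells. Fits run in both directions, DMSO as baseline; parallel SRB staining tracks overt cytotoxicity.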
# [11] = BSK_LPS_PGE2: BioMAP Diversity Plus: LPS Assay for Prostaglandin E2 (PGE2) Biomarker Activity (AID 2283082); conditions: primary human HUVEC with PBMC; actives raise or lower the signal;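 note: secreted prostaglandin E2 measured by ELISA in LPS-stimulated co-culture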
# Outline: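 LPS-activated HUVEC/PBMC co-culture; cmpd dosed, 24 h; PGE2 by ELISA; bidirectional fit vs DMSO; SRB (0.1%, TCA-fixed, 560 nm) in parallel plates for overt cytotox.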
# [12] = read-out: Macrophage colony-stimulating factor (MCSF), CSF1 (gene 1435); assay: BSK_LPS_MCSF: BioMAP Diversity Plus: LPS Assay for Macrophage colony-stimulating factor (MCSF) Biomarker Activity (AID 2283083); conditions: primary human HUVEC with PBMC; actives raise or lower the signal
# Outline: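 Bidirectional fitting against DMSO was applied to M-CSF levels read by ELISA at 24 h post-dose. The system pairs human umbilical vein endothelium with peripheral blood mononuclear cells; parallel SRB staining tracked cytotoxicity.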
# [13] = read-out: Tissue Factor, F3 (gene 2152); assay: BSK_LPS_TissueFactor: BioMAP Diversity Plus: LPS Assay for Tissue Factor Biomarker Activity (AID 2283084); conditions: primary human HUVEC with PBMC; actives raise or lower the signal
# Outline: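 Compound was added to an endothelial cell/PBMC co-culture, and after 24 h tissue factor (CD142) was read by ELISA. Gain or loss of signal was fitted against a DMSO baseline, and parallel SRB staining (560 nm) tracked overt cytotoxicity.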
# [14] = read-out: Tumor necrosis factor (Homo sapiens) (UniProt P01375); assay: BSK_LPS_TNFa: BioMAP Diversity Plus: LPS Assay for Tumour Necrosis Factor alpha (TNFa) Biomarker Activity (AID 2283085); conditions: primary human HUVEC with PBMC; actives raise or lower the signal;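 for AC50: TNFa protein level quantified by ELISA in the co-culture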
# Outline: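 Read-out is ELISA of TNFa in primary human endothelial cell–PBMC co-cultures at 24 h after compound. Activity in either direction was fitted against DMSO.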
# [15] = read-out: Vascular cell adhesion molecule 1 (VCAM1), VCAM1 (gene 7412); assay: BSK_LPS_VCAM1: BioMAP Diversity Plus: LPS Assay for Vascular cell adhesion molecule 1 (VCAM1) Biomarker Activity (AID 2283086); conditions: primary human HUVEC with PBMC; actives raise or lower the signal
# Outline: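 HUVEC + PBMC co-culture, LPS system; compound 24 h; VCAM-1 by ELISA; bidirectional fit vs DMSO control; parallel SRB (0.1%, TCA-fixed, 560 nm) for cytotoxicity.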
# CD38, CD38 (gene 952) = assay: BSK_SAg_CD38: BioMAP Diversity Plus: SAg Assay for CD38 Biomarker Activity (AID 2283087); conditions: primary human HUVEC with PBMC; actives raise or lower the signal
# Outline: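 Human HUVEC plus PBMC co-culture stimulated with superantigen; CD38 measured by ELISA 24 h after chemical dosing. Fluorescence read-out, bidirectional fit against DMSO; cytotoxicity tracked in parallel by SRB and Alamar Blue.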
# CD40, CD40 (gene 958) [16] = assay: BSK_SAg_CD40: BioMAP Diversity Plus: SAg Assay for CD40 Biomarker Activity (AID 2283088); conditions: primary human HUVEC with PBMC; actives raise or lower the signal
# Outline: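 CD40 is measured by fluorescence ELISA in an endothelial/PBMC primary human co-culture at 24 h post-dose. Fitting is bidirectional, DMSO baseline. Parallel SRB staining (560 nm) flags cytotoxicity.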
# CD69, CD69 (gene 969) = assay: BSK_SAg_CD69: BioMAP Diversity Plus: SAg Assay for CD69 Biomarker Activity (AID 2283089); conditions: primary human HUVEC with PBMC; actives raise or lower the signal;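 for AC50: cell surface CD69 protein quantified by ELISA with fluorescence detection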
# Outline: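 Primary human vascular co-culture (umbilical vein endothelium with peripheral blood mononuclear cells) exposed to test chemical for 24 h. CD69 levels quantified by fluorescence ELISA; DMSO served as negative control for bidirectional fitting.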
# [17] = read-out: E-selectin (Homo sapiens) (UniProt P16581); assay: BSK_SAg_Eselectin: BioMAP Diversity Plus: SAg Assay for Eselectin Biomarker Activity (AID 2283091); conditions: primary human HUVEC with PBMC; actives raise or lower the signal
# Outline: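 Cell-surface E-selectin is read by ELISA at 24 h in the SAg co-culture of HUVEC and PBMC. Curves are fitted in both directions relative to DMSO. Parallel SRB total-protein staining tracks overt toxicity.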
# E-selectin (Homo sapiens), sequence (P16581 whole entry, looked up): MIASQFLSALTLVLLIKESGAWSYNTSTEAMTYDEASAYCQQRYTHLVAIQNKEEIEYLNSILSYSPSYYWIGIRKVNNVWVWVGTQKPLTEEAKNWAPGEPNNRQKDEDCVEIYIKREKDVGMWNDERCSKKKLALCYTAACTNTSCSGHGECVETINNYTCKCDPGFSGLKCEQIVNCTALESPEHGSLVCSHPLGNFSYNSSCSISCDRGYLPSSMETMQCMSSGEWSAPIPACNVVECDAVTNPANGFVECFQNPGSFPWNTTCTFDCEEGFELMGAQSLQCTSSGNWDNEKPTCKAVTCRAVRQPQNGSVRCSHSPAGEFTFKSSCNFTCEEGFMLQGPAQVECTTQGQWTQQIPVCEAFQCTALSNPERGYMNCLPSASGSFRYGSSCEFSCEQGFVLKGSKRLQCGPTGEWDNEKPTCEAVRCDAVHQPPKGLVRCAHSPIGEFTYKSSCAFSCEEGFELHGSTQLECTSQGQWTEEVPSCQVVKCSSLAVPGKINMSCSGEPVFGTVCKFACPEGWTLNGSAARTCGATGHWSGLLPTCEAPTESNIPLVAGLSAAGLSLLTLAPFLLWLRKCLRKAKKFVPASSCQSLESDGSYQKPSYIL
# Tumor necrosis factor (Homo sapiens), sequence (P01375 whole entry, looked up): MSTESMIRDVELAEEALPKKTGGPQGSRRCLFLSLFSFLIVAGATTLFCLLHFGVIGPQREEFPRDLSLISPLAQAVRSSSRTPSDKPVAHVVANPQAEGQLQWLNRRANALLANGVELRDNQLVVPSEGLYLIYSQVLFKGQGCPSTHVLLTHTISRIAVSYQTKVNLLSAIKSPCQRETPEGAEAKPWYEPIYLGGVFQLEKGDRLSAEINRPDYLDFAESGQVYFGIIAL
structure (smiles),measurement,setting,value
CCC(C)c1ccccc1O (stereo not drawn),outcome,[1],inactive
same,outcome,[2],inactive
same,outcome,[3],inactive
same,outcome,[4],inactive
same,outcome,"CD40, CD40 (gene 958) [5]",inactive
same,outcome,[6],inactive
same,outcome,[7],inactive
same,outcome,[8],inactive
same,outcome,[9],inactive
same,outcome,[10],inactive
same,AC50,[11],3.28 µM (active)
same,outcome,[12],inactive
same,outcome,[13],inactive
same,outcome,[14],inactive
same,outcome,[15],inactive
same,outcome,"CD38, CD38 (gene 952)",inactive
same,outcome,"CD40, CD40 (gene 958) [16]",inactive
same,outcome,"CD69, CD69 (gene 969)",inactive
same,outcome,[17],inactive
CN(C)c1ccc(C(=C2C=CC(=[N+](C)C)C=C2)c2ccccc2)cc1,AC50,[1],194 nM (active)
same,AC50,[2],699 nM (active)
same,AC50,[3],20.7 nM (active)
same,AC50,[4],465 nM (active)
same,AC50,"CD40, CD40 (gene 958) [5]",13.3 nM (active)
same,AC50,[6],8.2 nM (active)
same,outcome,[7],inactive
same,AC50,[8],149 nM (active)
same,AC50,[9],9.44 nM (active)
same,AC50,[10],13.3 nM (active)
same,AC50,[11],0.0082 µM (active)
same,AC50,[12],37.9 nM (active)
same,AC50,[13],25 nM (active)
same,AC50,[14],13.8 nM (active)
same,AC50,[15],7.81 nM (active)
same,AC50,"CD38, CD38 (gene 952)",53.5 nM (active)
same,AC50,"CD40, CD40 (gene 958) [16]",8.57 nM (active)
same,AC50,"CD69, CD69 (gene 969)",3.38 nM (active)
same,AC50,[17],8.2 nM (active)
